Assay results as given in PubChem BioAssay (Tox21).
Records with an inconclusive call do not appear. The source made the active and inactive calls. Unless noted, the call rests on the fitted dose curve; in most records, active means well fitted curve in the direction sought with a large enough effect in the repeat runs; inconclusive means weak or mixed curves; inactive means no such curve, though single readings can be large; an effect the other way counts as inactive or inconclusive.

Key:
[1] = biological target: Thyrotropin receptor (Homo sapiens) (UniProt P16473); experiment: qHTS assay to identify small molecule agonists of the thyroid stimulating hormone receptor (TSHR) signaling pathway (AID 1224843; calls by dose curve; further: nearly all actives have a fitted effect of over 45% in size; further: potency means the concentration at half of the fitted maximal effect)
Outline: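 HEK293/TSHR, 800 cells/well; cpd 30 min RT; add cAMP-d2 + anti-cAMP-cryptate, 1 h RT; fluorescence read on plate reader. 15-pt titration, n=3.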

[2] = qHTS assay to identify small molecule agonists of the hypoxia (HIF-1) signaling pathway - cell viability counter screen (AID 1224844; calls by dose curve; further: nearly all actives have a fitted effect of over 50% in size)
Outline: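 Same wells as the HIF-1 reporter screen; ME-180 cells carrying HRE-bla, 17 hr treatment at 37C; CellTiter-Glo luminescence read after 30 min at room temperature.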

[3] = qHTS assay to identify small molecule agonists of H2AX (AID 1224845; active means well fitted activation curve with a large enough effect in the signal ratio in the repeat runs, not every such curve was filed as active; the % refers to the signal ratio; further: potency means the concentration at half of the fitted maximal effect)
Outline: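 Wild-type CHO-K1 cells, plated overnight, exposed 3hr at 37C to 15 concentrations (0.76% DMSO final). Lysed, then HTRF anti-pH2AX (S139) cryptate and anti-H2AX-d2 antibodies, 24 hr room temperature; 665/620 nm emission read.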

[4] = qHTS assay to identify small molecule agonists of the hypoxia (HIF-1) signaling pathway (AID 1224846; active means well fitted activation curve with a large enough effect in the signal ratio in the repeat runs, not every such curve was filed as active; the % refers to the signal ratio)
Outline: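 In ME-180 cells bearing an HRE-bla construct, 17 h treatment with DMSO-dissolved compounds at 37C was followed by CCF4-AM loading to quantify reporter induction.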

[5] = qHTS assay to identify small molecule agonists of H2AX - cell viability counter screen (AID 1224847; calls by dose curve; further: top concentration of the series differs between compounds; nearly all actives have a fitted effect of over 30% in size)
Outline: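 Compounds tested at 15 concentrations were incubated 3 hr at 37C with wild-type CHO-K1 cells; cellular ATP-based luminescence (CellTiter-Glo) indicated viability.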

[6] = qHTS RealTime-Glo MT Cell Viability Assay in HepG2 cells - 24 hour (AID 1224867); further: nearly all actives have a fitted effect of over 50% in size
Outline: (§1)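 Cells + NanoLuc/prosubstrate dispensed (600 cells/well) → 5 h at 37 C/5% CO2 → compounds in DMSO transferred → 40 h incubation at 37 C, luminescence read at 0, 8, 16, 24, 32, 40 h.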

[7] = qHTS RealTime-Glo MT Cell Viability Assay in HEK293 cells - 32 hour (AID 1224868); further: nearly all actives have a fitted effect of over 50% in size; further: potency means the concentration at half of the fitted maximal effect
Outline: (§2)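 Tox21 10K qHTS, HEK293, 600 cells/well, RealTime-Glo reagent co-dispensed with cells; 5 h preincubation, compound by pintool, 37 C, luminescence at 0–40 h.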

[8] = A CellTox Green Cytotoxicity Assay to monitor cytotoxicity in HEK293 cells - 0 hour (AID 1224869); further: nearly all actives have a fitted effect of over 50% in size
Outline: (§3)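 Homogeneous no-lysis format: HEK293 cell suspension mixed with CellTox Green reagent, seeded, incubated 5 h at 37 C/5% CO2, then dosed by pintool with compound in DMSO.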

[9] = qHTS RealTime-Glo MT Cell Viability Assay in HepG2 cells - 40 hour (AID 1224870); further: nearly all actives have a fitted effect of over 50% in size
Outline: (§4)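 HepG2 cells (600/well) mixed with RealTime-Glo MT reagent, settled 5 h at 37 C/5% CO2 before compound addition. Nonlytic NanoLuc luminescence from viable-cell prosubstrate reduction read repeatedly during 40 h treatment at 37 C.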

[10] = A CellTox Green Cytotoxicity Assay to monitor cytotoxicity in HEK293 cells - 40 hour (AID 1224871); further: nearly all actives have a fitted effect of over 45% in size
Outline: as §3

[11] = qHTS RealTime-Glo MT Cell Viability Assay in HepG2 cells - 8 hour (AID 1224873); further: nearly all actives have a fitted effect of over 55% in size
Outline: as §4

[12] = qHTS RealTime-Glo MT Cell Viability Assay in HEK293 cells - 40 hour (AID 1224874); settings: RealTime-Glo luminescence; max response: stronger effect = lower value; further: nearly all actives have a fitted effect of over 50% in size; further: potency means the concentration at half of the fitted maximal effect
Outline: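 Measured as luminescence from the same continuously cultured HEK293 wells at successive time points (0, 8, 16, 24, 32, 40 h) after compound addition. Reagent present from seeding; dosing at 5 h; incubation 37 C.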

[13] = A CellTox Green Cytotoxicity Assay to monitor cytotoxicity in HEK293 cells - 24 hour (AID 1224875); further: nearly all actives have a fitted effect of over 45% in size
Outline: as §3

[14] = A CellTox Green Cytotoxicity Assay to monitor cytotoxicity in HepG2 cells - 16 hour (AID 1224876); further: nearly all actives have a fitted effect of over 45% in size
Outline: (§5)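 Fluorescent DNA-binding dye, 600 HepG2 cells/well, 5 h preincubation then compound in DMSO; same plates read at 0–40 h, 37 C.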

[15] = qHTS RealTime-Glo MT Cell Viability Assay in HepG2 cells - 32 hour (AID 1224877); further: nearly all actives have a fitted effect of over 55% in size
Outline: as §1

[16] = A CellTox Green Cytotoxicity Assay to monitor cytotoxicity in HepG2 cells - 24 hour (AID 1224878); further: nearly all actives have a fitted effect of over 45% in size; further: potency means the concentration at half of the fitted maximal effect
Outline: as §5

[17] = A CellTox Green Cytotoxicity Assay to monitor cytotoxicity in HepG2 cells - 40 hour (AID 1224879); further: nearly all actives have a fitted effect of over 40% in size; further: potency means the concentration at half of the fitted maximal effect
Outline: as §5

[18] = qHTS RealTime-Glo MT Cell Viability Assay in HEK293 cells - 16 hour (AID 1224872); further: nearly all actives have a fitted effect of over 50% in size; further: potency means the concentration at half of the fitted maximal effect
Outline: as §2

[19] = qHTS assay to identify small molecule antagonists of the estrogen related receptor (ERR) signaling pathway from Tox21 library (AID 1224848); further: nearly all actives have a fitted effect of over 50% in size; further: potency means the concentration at half of the fitted maximal effect
Outline: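 Compounds dissolved in DMSO are pin-transferred onto ERR reporter cells (2,000 per well) that have settled for 6 h at 37 C. Plates then incubate 18 h at 37 C before ONE-Glo luciferase reagent and a luminescence read 30 min later.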

[20] = qHTS assay to identify small molecule agonists of the estrogen related receptor (ERR) signaling pathway from Tox21 library (AID 1224849; calls by dose curve; further: nearly all actives have a fitted effect of over 15% in size); settings: ERR reporter cell line, ONE-Glo luciferase, 18 h; at 92.4 µM (top of the series) unless noted
Outline: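 Reporter cells (ERR, NTP source) treated with Tox21 10K compounds 18 h, 37 C. Readout: ONE-Glo luminescence, 30 min RT.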
On the % scale 0 is the no-effect control and ±100 the full control effect.

Chain of Thyrotropin receptor (Homo sapiens) (P16473 whole entry, looked up): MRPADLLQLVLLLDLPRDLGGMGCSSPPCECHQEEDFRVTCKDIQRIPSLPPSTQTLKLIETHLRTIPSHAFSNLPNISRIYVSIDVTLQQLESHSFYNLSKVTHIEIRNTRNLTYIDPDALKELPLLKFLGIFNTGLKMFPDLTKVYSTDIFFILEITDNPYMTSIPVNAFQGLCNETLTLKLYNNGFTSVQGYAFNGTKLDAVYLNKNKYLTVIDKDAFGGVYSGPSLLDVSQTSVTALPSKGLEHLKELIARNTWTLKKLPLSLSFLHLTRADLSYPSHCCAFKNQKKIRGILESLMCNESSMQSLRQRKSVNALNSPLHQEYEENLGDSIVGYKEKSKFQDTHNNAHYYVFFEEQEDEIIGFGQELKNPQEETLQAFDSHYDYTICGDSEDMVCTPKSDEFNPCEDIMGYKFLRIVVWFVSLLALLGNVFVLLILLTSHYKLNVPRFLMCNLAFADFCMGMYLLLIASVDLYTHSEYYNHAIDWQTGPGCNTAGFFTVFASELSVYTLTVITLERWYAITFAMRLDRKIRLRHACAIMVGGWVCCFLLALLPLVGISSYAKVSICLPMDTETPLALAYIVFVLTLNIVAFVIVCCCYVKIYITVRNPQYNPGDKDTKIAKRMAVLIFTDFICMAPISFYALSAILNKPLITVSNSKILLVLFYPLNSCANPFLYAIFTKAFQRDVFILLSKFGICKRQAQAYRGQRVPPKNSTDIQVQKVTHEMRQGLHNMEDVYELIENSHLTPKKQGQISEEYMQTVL

O=C1C=CCCC1
inactive: Potency [1] | Potency [2] | Potency [3] | outcome [4] | Potency [5] | outcome [6] | Potency [7] | Potency [8] | Potency [9] | Potency [10] | outcome [11] | max response [12] -0.315% | Potency [13] | Potency [14] | Potency [15] | Potency [16] | Potency [17]

O=C1c2ccccc2C(=O)C1c1ccc2ccccc2n1
inactive: Potency [1] | Potency [2] | Potency [3] | outcome [4] | Potency [5] | outcome [6] | Potency [9] | outcome [11] | Potency [15] | Potency [16] | Potency [17]

Clc1nc2ccccc2nc1Cl
inactive: Potency [1] | Potency [2] | Potency [3] | outcome [4] | Potency [5] | outcome [6] | Potency [8] | Potency [9] | Potency [10] | outcome [11] | Potency [13] | Potency [14] | Potency [15] | Potency [16] | Potency [17]

Oc1ccc(Oc2ccccc2)cc1
inactive: Potency [1] | Potency [2] | outcome [4] | outcome [6] | Potency [8] | Potency [9] | outcome [11] | Potency [13] | Potency [15]
active: Potency [3] 38.1 µM | Potency [7] 16.5 µM | Potency [18] 14.7 µM | Potency [12] 14.7 µM | Potency [16] 36.9 µM | Potency [17] 36.9 µM

c1ccc(CN(Cc2ccccc2)Cc2ccccc2)cc1
inactive: Potency [2] | Potency [3] | outcome [4] | outcome [6] | Potency [8] | Potency [9] | Potency [10] | Potency [18] | outcome [11] | max response [12] 4.19% | Potency [14] | Potency [15]
active: Potency [1] 17.2 µM | Potency [17] 15.5 µM

Nc1ccc(C(=O)Oc2ccccc2)c(O)c1
active: activity change, positive = activation [20] 83.9% [at 42.5 µM]
inactive: Potency [1] | Potency [2] | outcome [4] | Potency [5] | Potency [19] | outcome [6] | Potency [7] | Potency [8] | Potency [9] | Potency [10] | Potency [18] | outcome [11] | max response [12] -15.9% | Potency [13] | Potency [14] | Potency [15] | Potency [16] | Potency [17]

O=Cc1ccc([N+](=O)[O-])cc1
inactive: Potency [1] | Potency [2] | outcome [4] | Potency [5] | Potency [19] | outcome [6] | Potency [7] | Potency [8] | Potency [9] | Potency [10] | Potency [18] | outcome [11] | max response [12] 7.58% | Potency [14] | Potency [15] | Potency [16] | Potency [17]
active: activity change, positive = activation [20] 51.8%

C=CC(=O)NC(C)(C)C
inactive: Potency [1] | Potency [2] | Potency [3] | Potency [5] | outcome [6] | Potency [7] | Potency [8] | Potency [9] | Potency [10] | outcome [11] | max response [12] 1.33% | Potency [13] | Potency [14] | Potency [15] | Potency [16]

CCCCOC(=O)CC#N
inactive: Potency [1] | Potency [2] | outcome [4] | Potency [5] | outcome [6] | Potency [7] | Potency [8] | Potency [9] | Potency [10] | Potency [18] | outcome [11] | max response [12] 7.32% | Potency [13] | Potency [14] | Potency [15] | Potency [16] | Potency [17]

Cc1ccc(NC(=O)c2ccc(CN3CCN(C)CC3)cc2)cc1Nc1nccc(-c2cccnc2)n1
inactive: Potency [1] | Potency [2] | Potency [3] | Potency [5] | outcome [6] | Potency [8] | Potency [9] | Potency [10] | outcome [11] | Potency [13] | Potency [15] | Potency [16]
active: Potency [7] 21.3 µM | Potency [12] 21.3 µM

Nc1cccc2c(=O)[nH][nH]c(=O)c12
active: Potency [19] 48.8 µM
inactive: Potency [1] | Potency [2] | outcome [4] | Potency [5] | activity change, positive = activation [20] -53.6% | outcome [6] | Potency [7] | Potency [8] | Potency [9] | Potency [10] | Potency [18] | outcome [11] | Potency [13] | Potency [15] | Potency [16] | Potency [17]

CC(C)(C)NCC(O)COc1ccc(NC(=O)NC2CCCCC2)cc1 (stereo unspecified)
inactive: Potency [1] | Potency [2] | Potency [3] | Potency [5] | Potency [8] | Potency [10] | Potency [13] | Potency [14] | Potency [16]

CC(C)(C(=O)O)c1ccc(C(O)CCCN2CCC(C(O)(c3ccccc3)c3ccccc3)CC2)cc1 (stereo unspecified)
inactive: Potency [1] | Potency [2] | Potency [3] | Potency [5] | outcome [6] | Potency [7] | Potency [8] | Potency [9] | Potency [10] | Potency [18] | outcome [11] | max response [12] 1.75% | Potency [13] | Potency [14] | Potency [15] | Potency [16] | Potency [17]

CCCC1CCCC(=O)O1 (stereo unspecified)
inactive: Potency [1] | Potency [2] | Potency [3] | Potency [5] | outcome [6] | Potency [7] | Potency [8] | Potency [9] | Potency [10] | outcome [11] | max response [12] 0.877% | Potency [13] | Potency [14] | Potency [15] | Potency [16] | Potency [17]

Cc1c(N=C=O)cccc1N=C=O
inactive: Potency [1] | Potency [2] | Potency [3] | Potency [5] | outcome [6] | Potency [8] | Potency [9] | Potency [10] | Potency [18] | outcome [11] | max response [12] 2.75% | Potency [13] | Potency [14] | Potency [15]

CC(=O)S[C@H](C(=O)N[C@H]1Cc2ccccc2[C@H]2CCC[C@@H](C(=O)O)N2C1=O)C(C)C
inactive: Potency [1] | Potency [2] | outcome [4] | Potency [5] | Potency [19] | activity change, positive = activation [20] 1.31% | outcome [6] | Potency [7] | Potency [8] | Potency [9] | Potency [10] | Potency [18] | outcome [11] | max response [12] 16.8% | Potency [13] | Potency [14] | Potency [15] | Potency [16]
